NPC1 promoter act – activators of NPC1 promoter; Huh7 NPC1 promoter luciferase reporter, 24 h; Potency, µM (top dose mostly 9.22 µM), for the others: top-dose activation, usual class: activators; hit rate 2.4% among 320,000; further: % of control where 0% means no effect; nearly all actives have a fitted effect of over 60% in size
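In 1536-well qHTS, Huh7 cells harboring an NPC1 promoter–luciferase construct received compound for 24 h; activation was quantified by luminescence following luciferase reagent addition.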
SMN2 splice up – SMN2 splice variant enhancement. Potency, µM (highest dose often 46.1 µM), inactives show at the highest dose activity change, positive = activation, most hits filed as activators. hit rate 2.8% among 210,000. AID 1458. HEK293 SMN2-luciferase splicing reporter, luminescence, 30-36 h; further: % of control where 0% means no effect; nearly all actives have a fitted effect of over 55% in size
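HEK293 cells carry an SMN2 […]–luciferase reporter in which exon 7 inclusion puts luciferase in frame. Cells were plated 10-12 h before compound addition, then incubated 30-36 h at 37C. ONE-Glo luminescence was read; sodium butyrate at 4.5 mM final served as control.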
ELG1 genotoxic – genotoxicity induction in ELG1-luciferase HEK293T cells; HEK293T ELG1-luciferase reporter, luminescence, 16 h; Potency, µM (series often up to 46 µM), for inactives: at the highest dose activity change, positive = activation, hits mostly activators; hit rate 1.3% among 330,000; AID 504466; further: % of control where 0% means no effect; nearly all actives have a fitted effect of over 60% in size
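Luminescence read-out: rising ELG1-luciferase signal, reflecting elevated ELG1 protein under genetic stress, flags genotoxic compounds. Cells were treated for 16 hr at 37 °C before ONE-Glo detection.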
Rab9 prom act – Rab9 promoter activation; AID 485297; hit rate 2.8% among 320,000; Huh7 Rab9 promoter-luciferase reporter, luminescence, 24 h; Potency, µM (series often up to 9.22 µM), for inactives: top-dose activation, negative = inhibition, actives largely listed as activators; further: % of control where 0% means no effect; nearly all actives have a fitted effect of over 60% in size
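Steps: seed 1500 Huh7 Rab9-luc cells per well, rest 2 h at 37 °C; add compound in DMSO; incubate 24 h; add luciferase reagent, 10 min ambient; read luminescence.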
FLuc modulator – inhibits or activates purified firefly luciferase, miR-21 counter-screen; P08659; Potency, µM (top dose mostly 57.5 µM), for inactives: at the highest dose activity change, negative = inhibition, usual class: inhibitors; hit rate 6.9% among 360,000; AID 588342; purified FLuc, Km substrates, luminescence inhibition;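 further: plate controls were vehicle for no effect and reference inhibitor for full effect; nearly all actives have a fitted effect of over 55% in size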
Target sequence (P08659 whole entry, looked up): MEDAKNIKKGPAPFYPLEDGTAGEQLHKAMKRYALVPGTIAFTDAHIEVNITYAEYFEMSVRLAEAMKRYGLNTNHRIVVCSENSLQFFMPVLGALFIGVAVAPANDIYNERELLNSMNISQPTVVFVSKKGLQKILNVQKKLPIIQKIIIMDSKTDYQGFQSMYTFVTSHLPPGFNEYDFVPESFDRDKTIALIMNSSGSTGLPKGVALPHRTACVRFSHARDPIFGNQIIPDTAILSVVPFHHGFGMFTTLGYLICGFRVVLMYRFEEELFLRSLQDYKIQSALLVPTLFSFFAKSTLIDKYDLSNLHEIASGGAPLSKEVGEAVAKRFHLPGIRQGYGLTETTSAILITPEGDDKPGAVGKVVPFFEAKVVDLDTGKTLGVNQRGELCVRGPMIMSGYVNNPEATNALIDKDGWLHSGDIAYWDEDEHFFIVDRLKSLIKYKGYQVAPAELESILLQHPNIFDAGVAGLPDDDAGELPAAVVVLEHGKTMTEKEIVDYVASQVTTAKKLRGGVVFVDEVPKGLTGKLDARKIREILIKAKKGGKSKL
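Biochemical qHTS of compounds, final roughly 60 µM downward over six points, against 10 nM purified firefly luciferase using Km concentrations of substrates (10 uM D-luciferin, 10 uM ATP) in Tris acetate pH 7.5 buffer; luminescence output.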
Luc counter – blocks Kinase-Glo luciferase, a counter-screen artifact; Q27757; Kinase-Glo luciferase, ATP luminescence, 8 min; Potency, µM (highest dose often 38.3 µM), for inactives: top-dose activity change, negative = inhibition, actives largely listed as inhibitors; hit rate 0.28% among 200,000; AID 1379; further: on the % scale 0 is the no-effect control and ±100 the full control effect; nearly all actives have a fitted effect of over 60% in size
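Compounds were added to a substrate mix at pH 7.2 (50 mM imidazole, 10 uM ATP, within the enzyme's linear range), followed by Kinase-Glo detection reagent; luminescence was measured after 8 minutes at ambient temperature.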
Numbers without * were called inactive; ? = inconclusive; · = no result given; [ ] = dose if it differs, or a comment. Only some compounds are listed: those with a hit (about 7.3% of all), similar ones and a draw of the others. The call rests on the fitted dose curve; in most records, active means well fitted curve in the direction sought with a large enough effect; inconclusive means small, poorly fitted or top-dose-only effect, or another doubt; inactive means no such curve, though single readings can be large; an effect the other way counts as inactive or inconclusive. Potency means the concentration at half of the fitted maximal effect.

SMILES	NPC1 promoter act	SMN2 splice up	ELG1 genotoxic	Rab9 prom act	FLuc modulator	Luc counter
O=C(Nc1ccccc1F)c1ccc(COc2ccc(Cl)cc2Cl)o1	-0.8%	12.6µM*	-3.4%	0.1%	?	1.6%
COc1ccc2c(c1)C(c1ccccc1OC)CC(=O)O2 (stereo unspecified)	·	·	·	·	·	-0.1%[39.9 µM]
CC(C)CNS(=O)(=O)c1ccc(OCC(=O)Nc2ccc3c(c2)OCCO3)cc1	-1.8%	·	-2.2%	0.6%	0.9%	5.5%
Cc1cc(C(=O)NC2CCCCC2)c(C)n1-c1ccc(F)cc1	2.82µM*	?	5.8µM*	2.51µM*	6.01µM*	-0.2%
O=C(Nc1ccc(O)cc1C(=O)O)c1ccc2c(c1)C(=O)N(Cc1ccco1)C2=O	-2.7%	4.7%	-5.9%	-9.1%	?	0.5%
N#CC(=C1CCCC1)c1nc(-c2ccccc2)cs1	3.16µM*	15.8µM*	?	?	1.35µM*	-7.9%
c1ccc(NCc2cccnc2)cc1	2.3%	-8.5%	0.7%	-16.8%	6.1%	20.8%
COc1ccc(N/C=C\C(=O)c2ccc(C)cc2)cc1OC	?	19.4%	?	3.55µM*	5.36µM*	0.8%
N=C1S/C(=C\c2ccc(-c3cccc(Cl)c3)o2)C(=O)N1c1nccs1	-14.2%	-57.2%	14.4%	-5.0%	-6.0%	0.5%
Cc1ccc(/C(N)=N/OC(=O)CCC2CCCC2)cc1	-3.2%	21.9%	10.6%	3.5%	15.1µM*	1.8%
COC(=O)N1c2ccccc2C23[C@@H]4CN5CCC[C@]6(CCC12C(O)(C6)C4=O)[C@H]53	·	-33.2%	·	·	·	0.8%
Cc1cccc(Cn2cnc3c(sc4nc(C)cc(C)c43)c2=O)c1	-2.6%	·	2.1%	10.6%	-4.7%	·
Cc1ccccc1OCc1nc2c3c(ncn2n1)-c1ccccc1CC31CCCC1	-5.7%	-32.1%	1.7%	0.1%	-0.4%	-2.4%
O=C(Nc1ccc2c(c1)OCCO2)c1ccc(Br)cc1	2.51µM*	·	?	1.26µM*	1.07µM*	·
O=C(c1cnccn1)N1CCC2(CCCN(c3ccc(-c4ccccc4)cc3)C2)CC1	·	3.98µM*	·	·	·	-4.3%
CCOc1ccc(CCNC(=O)c2cn(CC)c3ccc(S(=O)(=O)N4CCCCCC4)cc3c2=O)cc1OCC	·	11.9%	·	·	-8.6%	·
Cc1cc(Cl)c2oc(C(=O)NCCC3CCCCO3)c(C)c2c1 (stereo unspecified)	?	·	?	?	21.3µM*	·
O=C(OC1CCOC1=O)c1cc(-c2ccccc2)nc2ccccc12 (stereo unspecified)	-2.9%	5.9%	-2.7%	-4.0%	?	16.6%
O=C(Nc1ccc2nc(-c3cccs3)[nH]c2c1)c1cccs1	12.9%	4.7%	5.5%	27.6%	-8.9%[2.3 µM]	2.2%
CCc1nc(SC)ncc1C(=O)N1CCN(c2cc(C)ccc2C)CC1	·	·	·	·	23.2%	·
COc1ccc(N=Cc2ccc[nH]2)cc1	1.7%	6.0%	17.8%	-3.5%	9.53µM*	-4.6%
CCCCCc1ccc(-c2cn(CC3CCCCC3)nn2)cc1	?	·	-0.4%	2µM*	-1.1%	·
COc1ccc(C(=O)C2CCCN(C(=O)CCc3scnc3C)C2)c(C)c1 (stereo unspecified)	?	·	?	?	19µM*	-8.2%
CCOC(=O)c1c(C)c(C(=O)Nc2ccc3c(c2)OCO3)c(C)n1C	4.9%	-28.5%	2.2%	0.6%	-13.4%	-2.7%
Cc1cccc(NS(=O)(=O)c2cc(C(=O)OCC(=O)Nc3cc(C)on3)ccc2C)c1	-4.8%	-2.8%	0.9%	1.5%	5.9%	2.0%
Cc1ccc(Nc2nc3nonc3[nH]c2=O)cc1	27.9%	17.4%	?	?	15.1µM*	1.1%
Cc1ccc(OCc2cn3cccnc3n2)cc1	3.55µM*	8.91µM*	18.4µM*	2.82µM*	21.3µM*	-25.0%
Cc1ccc2nc(-c3ccncc3)c(Nc3ccccc3)n2c1	-0.6%	17.8µM*	-0.9%	-0.2%	0.0%	0.1%
Oc1ccc(Nc2nc(-c3ccc(Cl)cc3)nc3ccccc23)cc1	·	22.5%	·	·	?	·
COc1ccc2nc(-c3ccc(Cl)cc3)cc(C(=O)O)c2c1	2.1%	·	8.3%	1.0%	8.49µM*	·
